Assay results published in the supplement of paper PMC8728848.
Only a selection was taken, and the strongest signals are over-represented in it overall.

Tests used:
Assay in all cases: glycan array binding signal (z-score within array); higher = stronger binding
Details in all cases: glycan notation: IUPAC condensed, linker removed
[1] = biological target: Fuc(a1-2)Gal(b1-3)GalNAc(a1-3)[Fuc(a1-2)]Gal(b1-4)GlcNAc
Method in brief: (§1)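 Glycan array binding is given as a within-array Z-score, which can be read as non-binding when negative. The arrays, 3228 of them, came from the Consortium for Functional Glycomics database and were retained only where the protein sequence was available. Z-scores were averaged across arrays of the same protein sequence at different concentrations or buffers and across linkers.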

[2] = biological target: Fuc(a1-2)Gal(b1-4)GlcNAc(b1-2)Man(a1-3)[Fuc(a1-2)Gal(b1-4)GlcNAc(b1-2)Man(a1-6)]Man(b1-4)GlcNAc(b1-4)GlcNAc
Method in brief: as §1

[3] = biological target: Fuc(a1-2)Gal(b1-4)GlcNAc(b1-2)Man(a1-3)[Fuc(a1-2)Gal(b1-4)GlcNAc(b1-2)Man(a1-6)]Man(b1-4)GlcNAc(b1-4)[Fuc(a1-6)]GlcNAc
Method in brief: as §1

[4] = biological target: Fuc(a1-2)Gal(b1-4)GlcNAc(b1-6)GalNAc
Method in brief: as §1

[5] = biological target: Fuc(a1-2)Gal6S(b1-3)GlcNAc6S
Method in brief: as §1

[6] = biological target: Fuc(a1-2)Gal6S(b1-4)Glc6S
Method in brief: as §1

[7] = biological target: Fuc(a1-2)[Gal(a1-3)]Gal(b1-3)GlcNAc(b1-2)Man(a1-3)[Fuc(a1-2)[Gal(a1-3)]Gal(b1-3)GlcNAc(b1-2)Man(a1-6)]Man(b1-4)GlcNAc(b1-4)[Fuc(a1-6)]GlcNAc
Method in brief: as §1

[8] = biological target: Fuc(a1-2)[Gal(a1-3)]Gal(b1-4)GlcNAc(b1-2)Man(a1-3)[Fuc(a1-2)[Gal(a1-3)]Gal(b1-4)GlcNAc(b1-2)Man(a1-6)]Man(b1-4)GlcNAc(b1-4)[Fuc(a1-6)]GlcNAc
Method in brief: as §1

[9] = biological target: Fuc(a1-2)[Gal(a1-3)]Gal(b1-4)[Fuc(a1-3)]GlcNAc
Method in brief: as §1

[10] = biological target: Fuc(a1-2)[GalNAc(a1-3)]Gal(b1-3)GalNAc(a1-3)[Fuc(a1-2)]Gal(b1-4)GlcNAc
Method in brief: as §1

[11] = biological target: Fuc(a1-2)[GalNAc(a1-3)]Gal(b1-3)GlcNAc
Method in brief: as §1

[12] = biological target: Fuc(a1-2)[GalNAc(a1-3)]Gal(b1-3)GlcNAc(b1-2)Man(a1-3)[Fuc(a1-2)[GalNAc(a1-3)]Gal(b1-3)GlcNAc(b1-2)Man(a1-6)]Man(b1-4)GlcNAc(b1-4)[Fuc(a1-6)]GlcNAc
Method in brief: as §1

[13] = biological target: Fuc(a1-2)[GalNAc(a1-3)]Gal(b1-3)GlcNAc(b1-3)GalNAc
Method in brief: as §1

[14] = biological target: Fuc(a1-2)[GalNAc(a1-3)]Gal(b1-3)GlcNAc(b1-6)GalNAc
Method in brief: as §1

[15] = biological target: Fuc(a1-2)[GalNAc(a1-3)]Gal(b1-4)GlcNAc(b1-2)Man(a1-3)[Fuc(a1-2)[GalNAc(a1-3)]Gal(b1-4)GlcNAc(b1-2)Man(a1-6)]Man(b1-4)GlcNAc(b1-4)GlcNAc
Method in brief: as §1

[16] = biological target: Fuc(a1-2)[GalNAc(a1-3)]Gal(b1-4)GlcNAc(b1-3)GalNAc
Method in brief: as §1

[17] = biological target: Fuc(a1-2)[GalNAc(b1-3)]Gal
Method in brief: as §1

Fuc(a1-3)GlcNAc = biological target: Fuc(a1-3)GlcNAc
Method in brief: as §1

[18] = biological target: Fuc(a1-3)[GalNAc(b1-4)]GlcNAc6S
Method in brief: as §1

[19] = biological target: Fuc(a1-3)[GalNAc3S(b1-4)]GlcNAc
Method in brief: as §1

Fuc(b1-3)GlcNAc = biological target: Fuc(b1-3)GlcNAc
Method in brief: as §1

[20] = biological target: Gal(a1-3)Gal(b1-4)GlcNAc(b1-3)GalNAc
Method in brief: as §1

[21] = biological target: Gal(b1-3)GalNAc(a1-3)[Fuc(a1-2)]Gal(b1-4)Glc
Method in brief: as §1

[22] = biological target: Gal(b1-3)GlcNAc(b1-2)Man(a1-3)[Gal(b1-3)GlcNAc(b1-2)Man(a1-6)]Man(b1-4)GlcNAc(b1-4)[Fuc(a1-6)]GlcNAc
Method in brief: as §1

[23] = biological target: Gal(b1-4)GalNAc(a1-3)[Fuc(a1-2)]Gal(b1-4)GlcNAc
Method in brief: as §1

Gal(b1-4)Glc = biological target: Gal(b1-4)Glc
Method in brief: as §1

[24] = biological target: Gal(b1-4)GlcNAc(b1-2)Man(a1-3)[Gal(b1-4)GlcNAc(b1-2)][GlcNAc(b1-4)]Man(b1-4)GlcNAc(b1-4)GlcNAc
Method in brief: as §1

[25] = biological target: Gal(b1-4)GlcNAc(b1-3)Gal(b1-4)[Fuc(a1-3)GlcNAc(b1-6)]Gal(b1-4)Glc
Method in brief: as §1

Gal6S(b1-4)Glc = biological target: Gal6S(b1-4)Glc
Method in brief: as §1

Gal6S(b1-4)GlcNAc6S = biological target: Gal6S(b1-4)GlcNAc6S
Method in brief: as §1

GlcA(b1-6)Gal = biological target: GlcA(b1-6)Gal
Method in brief: as §1

[26] = biological target: GlcNAc(b1-2)Man(a1-3)[GlcNAc(b1-2)Man(a1-6)]Man(b1-4)GlcNAc(b1-4)[Fuc(a1-6)]GlcNAc
Method in brief: as §1

[27] = biological target: GlcNAc(b1-2)[GlcNAc(b1-4)]Man(a1-3)[GlcNAc(b1-4)][GlcNAc(b1-2)[GlcNAc(b1-6)]Man(a1-6)]Man(b1-4)GlcNAc(b1-4)[Fuc(a1-6)]GlcNAc
Method in brief: as §1

[28] = biological target: GlcNAc(b1-4)[GlcNAc(b1-6)]GalNAc
Method in brief: as §1

[29] = biological target: Neu5Ac(a2-3)Gal(b1-4)GlcNAc(b1-2)[Neu5Ac(a2-3)Gal(b1-4)GlcNAc(b1-6)]Man(a1-6)[Neu5Ac(a2-3)Gal(b1-4)GlcNAc(b1-2)Man(a1-3)]Man(b1-4)GlcNAc(b1-4)GlcNAc
Method in brief: as §1

[30] = biological target: Neu5Ac(a2-3)Gal(b1-4)[Fuc(a1-3)]GlcNAc(b1-3)Gal(b1-4)GlcNAc
Method in brief: as §1

[31] = biological target: Neu5Ac(a2-3)Gal(b1-4)[Fuc(a1-3)]GlcNAc(b1-3)GalNAc
Method in brief: as §1

[32] = biological target: Neu5Ac(a2-3)GalNAc(b1-4)GlcNAc
Method in brief: as §1

[33] = biological target: Neu5Ac(a2-6)Gal(b1-4)GlcNAc(b1-3)Gal(b1-4)[Fuc(a1-3)]GlcNAc(b1-3)Gal(b1-4)[Fuc(a1-3)]GlcNAc
Method in brief: as §1

[34] = biological target: Neu5Ac(a2-6)Gal(b1-4)GlcNAc(b1-6)[Gal(b1-3)GlcNAc(b1-3)]Gal(b1-4)Glc
Method in brief: as §1

[35] = biological target: Neu5Ac(a2-6)GlcNAc(b1-4)GlcNAc
Method in brief: as §1

[36] = biological target: Neu5Ac(a2-8)Neu5Ac(a2-8)Neu5Ac
Method in brief: as §1

[37] = biological target: Neu5Gc(a2-3)Gal(b1-3)GlcNAc
Method in brief: as §1

Neu5Gc(a2-3)Gal(b1-4)Glc = biological target: Neu5Gc(a2-3)Gal(b1-4)Glc
Method in brief: as §1

B1: CvGal1 (Crassostrea virginica), A7Y0I5 (protein)
chain: MTYQISKISQPFTSYIPNGLHIGKHLLLRGRVSYGTEAFAINLQQNPEPCNGEVAFHFNPRPGEQQCVRNSFDGGSWMDEERDQPHFPFDEGRSFTLRIEVAEEGFRTYVNGKPYVNFSHRLDLGNVHYLYLTEGAEFYDISYQDRYTLPYKSEIPQQMNVGKAVRIRGASQDNDGFSVNFACDPDNENCAFHFNPRPNEGVVVRNANLGGWGDEERDYEAEFPFHPYNYFDAMFICTDDKYLVHVNDKYFTEFNHRGGVDASSFFNIVGNLDIQDVEYFEPLEDDFVKTIPSGLVKGDVLIFRGFMKPGGDTFSINFMNGYSVEDDIAFHLNPRVGEGQVVMNCCMGGAWGDEEREDIPSPLADREPFEVKVVVKKNKFKVYVNGKKCMKFAARGNLEDIKGVNIKGEAYVYEVKLERKLEDSWEYLPGGFRVGGWVVVQAIPKKGSEGFAINFRTGSDEDSDIAFHFNPRLQENCTIRNSCAGGAWGGEERDQPDFPFEKKDTCEIAIQAQPDRFVTYVNGKRYIEFNHRLPLESITCVELTGRADFFEPKFF
[1]
  glycan array binding signal (z-score): 6.13
[2]
  glycan array binding signal (z-score): 0.157
[3]
  glycan array binding signal (z-score): -0.053
[4]
  glycan array binding signal (z-score): -0.258
[5]
  glycan array binding signal (z-score): -0.213
[6]
  glycan array binding signal (z-score): -0.259
[7]
  glycan array binding signal (z-score): 0.478
[8]
  glycan array binding signal (z-score): 1.42
[9]
  glycan array binding signal (z-score): -0.263
[10]
  glycan array binding signal (z-score): 3.63
[11]
  glycan array binding signal (z-score): 4.14
[12]
  glycan array binding signal (z-score): 4.71
[13]
  glycan array binding signal (z-score): 1.75
[14]
  glycan array binding signal (z-score): 3.97
[15]
  glycan array binding signal (z-score): 6.1
[16]
  glycan array binding signal (z-score): 5.16
[17]
  glycan array binding signal (z-score): -0.306
Fuc(a1-3)GlcNAc
  glycan array binding signal (z-score): -0.088
[18]
  glycan array binding signal (z-score): -0.215
[19]
  glycan array binding signal (z-score): -0.259
Fuc(b1-3)GlcNAc
  glycan array binding signal (z-score): -0.219
[20]
  glycan array binding signal (z-score): -0.197
[21]
  glycan array binding signal (z-score): 3.55
[22]
  glycan array binding signal (z-score): -0.265
[23]
  glycan array binding signal (z-score): 4.11
Gal(b1-4)Glc
  glycan array binding signal (z-score): -0.253
[24]
  glycan array binding signal (z-score): -0.195
[25]
  glycan array binding signal (z-score): -0.264
Gal6S(b1-4)Glc
  glycan array binding signal (z-score): -0.291
Gal6S(b1-4)GlcNAc6S
  glycan array binding signal (z-score): -0.182
GlcA(b1-6)Gal
  glycan array binding signal (z-score): -0.259
[26]
  glycan array binding signal (z-score): -0.3
[27]
  glycan array binding signal (z-score): -0.249
[28]
  glycan array binding signal (z-score): -0.23
[29]
  glycan array binding signal (z-score): -0.283
[30]
  glycan array binding signal (z-score): -0.226
[31]
  glycan array binding signal (z-score): -0.166
[32]
  glycan array binding signal (z-score): -0.277
[33]
  glycan array binding signal (z-score): -0.28
[34]
  glycan array binding signal (z-score): -0.245
[35]
  glycan array binding signal (z-score): -0.303
[36]
  glycan array binding signal (z-score): -0.236
[37]
  glycan array binding signal (z-score): -0.239
Neu5Gc(a2-3)Gal(b1-4)Glc
  glycan array binding signal (z-score): -0.311
